From PubChem
Only some compounds are listed: those with a hit (about 3% of all), similar ones and a draw of the others.
Ub-GFP proteasome = Ubiquitin-GFP Assay; 67,000 tested, under 10 active; AID 526, 2006; Potency, µM (titrated, usually from 45.9 µM), inactives show top-dose activation (GFP accumulation), actives largely listed as activators; Ubiquitin-GFP reporter cells, proteasome inhibition, GFP fluorescence; response scale: untreated = 0%, 10 µM MG-132 = 100%; active = well fitted activation curve with a large enough effect, not every such curve was filed as active; inconclusive = small, poorly fitted or top-dose-only effect, or another doubt; inactive = no such curve, though single readings can be large or run the other way; also: potency is read from the fitted curve at half-maximal effect
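U2OS Ub(G76V)-GFP reporter; O/N plating, 0.5% FBS; cpd 46 uM–2.9 nM, 4 h, 37 °C; GFP+ cell count, 488/515 nm; norm. to basal vs 10 uM MG-132; CRC fit.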
Epigenetic mod = qHTS Assay for Epigenetic Modulators; mouse C127i GFP locus derepression, cytometry, 30 h; Potency, µM (highest dose often 46.1 µM), inactives show at the highest dose GFP derepression (activation); actives 0.09% (n = 68,000); AID 597, 2007; also: % of control where 0% means no effect
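Derepression screen: silenced CMV-GFP reporter in murine C127i cells, 30 h compound incubation at 37 C, washed cells imaged by laser-scanning cytometer to enumerate GFP-expressing objects of 20 to 120 um.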
TSHR ag = qHTS Assay for Agonists of the Thyroid Stimulating Hormone Receptor; Thyrotropin receptor (Homo sapiens), P16473; HEK293-CNG-TSHR cells (CNG channel as cAMP sensor), membrane potential dye, cAMP; Potency, µM (series often up to 57.1 µM), for the others: at the top dose activation, actives largely listed as activators; actives 0.48% (n = 73,000); active = well fitted activation curve with a large enough effect in the main read-out, with a control signal flat, not every such curve was filed as active; inconclusive = small, poorly fitted or top-dose-only effect, or a change in a side signal; inactive = no such curve, though single readings can be large or run the other way; % of control where 0% means no effect;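 also: the control signal comes from parental cells without the receptor; potency is read from the fitted curve at half-maximal effect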
Target sequence (P16473 whole entry, looked up): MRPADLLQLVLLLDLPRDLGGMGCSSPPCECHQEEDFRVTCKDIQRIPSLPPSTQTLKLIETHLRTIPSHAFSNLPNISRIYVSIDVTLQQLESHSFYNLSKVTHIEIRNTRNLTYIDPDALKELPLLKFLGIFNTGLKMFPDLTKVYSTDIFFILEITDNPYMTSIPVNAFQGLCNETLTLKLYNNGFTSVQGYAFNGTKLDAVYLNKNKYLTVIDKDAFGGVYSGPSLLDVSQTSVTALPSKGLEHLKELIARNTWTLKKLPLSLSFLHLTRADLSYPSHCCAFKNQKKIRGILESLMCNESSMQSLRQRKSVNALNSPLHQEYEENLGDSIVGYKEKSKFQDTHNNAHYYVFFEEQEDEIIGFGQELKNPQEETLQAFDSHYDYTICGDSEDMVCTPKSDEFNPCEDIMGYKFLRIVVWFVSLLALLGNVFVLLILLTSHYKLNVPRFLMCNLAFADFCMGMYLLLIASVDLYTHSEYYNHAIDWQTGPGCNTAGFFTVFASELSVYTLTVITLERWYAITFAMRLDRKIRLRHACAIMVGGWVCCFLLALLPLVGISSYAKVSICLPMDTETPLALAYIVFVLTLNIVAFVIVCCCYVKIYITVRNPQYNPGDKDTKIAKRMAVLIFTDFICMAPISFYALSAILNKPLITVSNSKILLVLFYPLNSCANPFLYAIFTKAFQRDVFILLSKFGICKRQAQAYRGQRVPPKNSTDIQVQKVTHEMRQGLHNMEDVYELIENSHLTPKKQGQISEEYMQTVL
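HEK 293 cells stably expressing TSHR and a modified CNG channel, with CNG-only parental cells as counterscreen, were preloaded 60 min at room temperature with membrane potential dye containing 100 uM RO 20-1724. Compound exposure was 30 min, and depolarization was read as fluorescence at 590 nm.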
HEK293 cAMP ctrl = qHTS Assay for Agonists of the Thyroid Stimulating Hormone Receptor: Activators of Intracellular cAMP Concentrations in Parental HEK 293. parental HEK293 CNG cAMP sensor, membrane potential fluorescence. Potency, µM (highest dose often 57.1 µM), for inactives: top-dose activation, actives largely listed as activators. actives 2.5% (n = 73,000). AID 938, 2007; also: potency is read from the fitted curve at half-maximal effect; % of control where 0% means no effect; nearly all actives have a fitted effect of over 55% in size
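Parental HEK 293 cells stably expressing a modified CNG channel (no TSHR) report cAMP rise as membrane depolarization. Membrane potential dye with 100 uM RO 20-1724 was loaded for 60 min at room temperature, then compound added for 30 min; fluorescence read at 590 nm.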
HBB splice mod = qHTS Assay for Modulators of Hemoglobin Beta Chain Splicing. Potency, µM (doses to about 46.1 µM), for inactives: top-dose activation, usual class: activators. HBB splicing reporter cell assay, activation; EGFP reporter with mutant IVS2-654 intron; response scale: normalised to 500 nM splice-correcting PNA. actives 0.06% (n = 65,000); also: potency is read from the fitted curve at half-maximal effect; 0% is about no effect
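HeLa cells stably expressing EGFP interrupted by mutant beta-globin intron 2 (IVS2-654), 500/well in 2% FCS. Treated with compound for 2 days at 37C. Splicing correction scored as total well GFP intensity (488 nm excitation, 500-520 nm emission); 500 nM antisense PNA served as control.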
* hit, by the source's call; ? = inconclusive; . = not tested or not shown; [ ] = another dose, or the depositor's remark. Unless noted, calls follow the shape of the dose curve; as a rule, active = well fitted curve in the direction sought with a large enough effect; inconclusive = small, poorly fitted or top-dose-only effect, or another doubt; inactive = no such curve, though single readings can be large; an effect the other way counts as inactive or inconclusive.

SMILES	Ub-GFP proteasome	Epigenetic mod	TSHR ag	HEK293 cAMP ctrl	HBB splice mod
COC(=O)c1ccccc1NC(=O)CN1CCC(n2nnc3cc(F)ccc32)CC1	1%	-1%	?	25µM*	.
CCC(c1nnnn1CCc1ccccc1)N(Cc1ccco1)Cc1cc2cccc(C)c2[nH]c1=O (stereo not given)	-3%	2%	?	16µM*	.
COc1ccc(N2CCN(c3oc(COc4ccccc4)nc3C#N)CC2)cc1	-3%	-1%	?	0.79µM*	.
COc1cccc(Cn2c(=O)c(-c3cccs3)nc3cnc(N4CCNCC4)nc32)c1	0%	5%[9.22 µM]	-14%	-8%	1%
COC(=O)CSc1ncc(C#N)c(N)n1	-4%	-1%	-1%	-3%	.
N=c1oc2c3c4c(cc2cc1C(=O)Nc1ccccc1)CCCN4CCC3	?	7%	-26%	-21%	3.2µM*
COc1cc(-c2nnc(CSc3nc4ccccc4s3)o2)cc(OC)c1OC	-3%	0%	?	32µM*	0%[57.5 µM]
CCCC/C=C/C(NC(=O)C(C)(C)C)c1ccccc1 (stereo not given)	.	.	?	25µM*	3%
O=C(CN(Cc1ccco1)C(=O)CNS(=O)(=O)c1ccccc1)NCc1ccccc1	-4%	-1%	20µM*	13%	-2%
COC(=O)[C@@]1(Cc2ccc(F)cc2)[C@H]2c3cc(C(=O)N(C)C)n(Cc4ccsc4Br)c3C[C@H]2CN1C(=O)c1ccccc1	.	.	?	4µM*	0%
CC1CCc2c(nc3ncnn3c2N2CCN(c3ccccc3)CC2)C1 (stereo not given)	-2%	-1%	?	25µM*	-1%
CCOC(=O)c1oc2ccccc2c1NC(=O)C1CCCCC1	6%	0%	?	16µM*	-2%
CC1CCc2c(nc3ncnn3c2N2CCN(c3ccccc3F)CC2)C1 (stereo not given)	0%	0%	?	?	.
COc1cccc(Cn2c(-c3cccs3)noc2=O)c1	2%	3%	15%	29%	0%[57.5 µM]
C=CCn1c(C)cc(C(=O)CSc2nnc(Cc3ccccc3)o2)c1C	-3%	-2%	?	?	2%[1.84 µM]
Cc1cc2c(c(=O)o1)[C@@H](O)[C@H]1O[C@@H]1C2=O	.	.	0%[11.4 µM]	-2%[11.4 µM]	2%[9.22 µM]
COc1ccc(-n2c(=O)c(C)nc3cnc(Oc4cccc(Cl)c4)nc32)cc1	-3%	0%[9.22 µM]	?	16µM*	2%
CCOC(=O)CCN1C(=O)[C@H]2[C@H]3[C@H](O)[C@H](O)C/C(=N/OC/C=C(\C)CCC=C(C)C)[C@H]3CC[C@@H]2C1=O	.	.	-3%[11.4 µM]	1%[11.4 µM]	0%[9.22 µM]
O=c1n(Cc2cc3c(cc2Cl)OCO3)c(=O)n2n1CC[C@H]1/C(=N\OC[C@@H](O)COCc3ccco3)[C@H]3O[C@@H]3[C@@H](O)[C@@H]12	.	.	3%[11.4 µM]	0%[11.4 µM]	2%[9.22 µM]
CC(=O)Nc1nc2ccccc2n1CCN(C)C	1%	2%	-3%	1%	-8%
Cc1ccc(OCC(O)Cn2c(=N)n(CCN3CCOCC3)c3ccccc32)cc1 (stereo not given)	-4%	3%	?	20µM*	0%[57.5 µM]
CCN(CC)S(=O)(=O)c1cccc(-c2nnc(SCC(=O)c3cc(C)n(C)c3C)o2)c1	-4%	6%	?	16µM*	0%[57.5 µM]
O=C(c1ccc(Cc2nc3ccccc3[nH]2)cc1)N1CCCCC1	.	.	1%	-19%	.
COc1cccc(Cn2c(Oc3cccc(C)c3)nc3c2c(=O)n(C)c(=O)n3C)c1	1%	-2%	?	25µM*	-3%[57.5 µM]
CCOC(=O)c1cccc(NC(=O)c2cc3sccc3n2C)c1	-2%	3%	?	10µM*	0%[57.5 µM]
SMILES	Ub-GFP proteasome	Epigenetic mod	TSHR ag	HEK293 cAMP ctrl	HBB splice mod
Cc1ccc2cc3cc(C(=O)NCCC(C)C)oc3nc2c1	20%	0%	10%	5%	-2%
O=C(Cn1cnc2c(nnn2-c2ccc(F)cc2)c1=O)N1CCCC1	-9%	4%	-1%	12%	-3%
COCCNc1ccnc(-c2ccccc2C(F)(F)F)n1	2%	9%[9.22 µM]	-4%	15%	2%
Clc1ccc(OCc2nc(-c3ccncc3)no2)c(Cl)c1	5%	0%	?	25µM*	1%
CCC(=O)N1CCN(c2ccccc2NC(=O)COc2cc(C)ccc2C(C)C)CC1	3%	0%	?	16µM*	-3%
Cn1ncc(C#N)c1/N=C/N(Cc1ccccc1)Cc1ccccc1	11%	2%	?	16µM*	1%
C=C(CO)[C@H]1Cc2c(ccc3c2O[C@H]2COc4cc(OC)c(OC)cc4[C@@H]2C3=O)O1	2%	-5%[9.22 µM]	21%	30%	.
C#C[C@H](N)CCC(=O)O	-5%	-1%	1%	-2%	1%
COC(=O)c1cccc(Nc2nc3ccccc3nc2C)c1	12%	6%	?	32µM*	1%
C=CCN1CCc2c(cc(O)c(O)c2Cl)[C@H](c2ccccc2)C1	11%	-1%	24%	19%	1%
COc1ccc(-c2ccc3c(n2)CCCN3C[C@H](O)CN2CCCc3nc(-c4ccc(Br)cc4)ccc32)cc1	.	.	-7%[11.4 µM]	-12%[11.4 µM]	0%[9.22 µM]
CC(=O)N(C(C)=O)c1ncc2c([nH]c3ccccc32)c1C#N	3%	0%	?	25µM*	4%
C[C@H]1[C@H](C)CC[C@]2(C(=O)O)CC[C@]3(C)C(=CC[C@@H]4[C@]5(C)C[C@H](O)[C@@H](O)[C@@](C)(CO)[C@@H]5[C@H](O)C[C@@]43C)[C@H]12	-1%[9.17 µM]	0%[9.22 µM]	?	?	-1%[9.22 µM]
COc1ccc(-c2cc(C(F)F)n3ncc(C(=O)N4CCSCC4)c3n2)cc1	-4%	-3%	?	?	1%
COCCn1c(=O)c(C)nc2cnc(OCc3ccccc3)nc21	-9%	3%[9.22 µM]	?	3.2µM*	1%
CC(C)C(=O)NCCn1ccc2ccccc21	15%	0%	9%	11%	0%
N/N=C1/CC(=O)NC(=O)N1	-4%[9.17 µM]	5%[9.22 µM]	-1%[11.4 µM]	-4%[11.4 µM]	-1%[9.22 µM]
COc1cccc(NC(=O)c2ccccc2-c2nc(-c3cccc(C)c3)no2)c1	7%	0%	?	16µM*	6%[1.84 µM]
